The list is not random: actives were taken first. Their share in the collection is about 9.4%.
SMN2 splice enh: qHTS Assay for Enhancers of SMN2 Splice Variant Expression; 2.8% of 210,000 active; Potency, µM (titrated, usually from 46.1 µM), hits mostly activators; HEK293 SMN2-luciferase splicing reporter, luminescence, 30-36 h; further: nearly all actives have a fitted effect of over 55% in size
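qHTS luciferase splicing reporter: luminescence rises when SMN2 exon 7 is included in transfected HEK293 cells. Compound exposure lasted 30-36 h at 37C, with 4.5 mM final sodium butyrate as control, followed by a ONE-Glo read.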
Rab9 promoter act: qHTS Assay for Rab9 Promoter Activators; Huh7 Rab9 promoter-luciferase reporter, luminescence, 24 h; Potency, µM (series often up to 9.22 µM), usual class: activators; 2.8% of 320,000 active; further: nearly all actives have a fitted effect of over 60% in size
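Rab9 promoter-driven luciferase in stably transfected Huh7 cells; 1500 cells/well rested 2 h, exposed to compound in DMSO for 24 h at 37 °C, 5% CO2. Luminescence read 10 min after adding luciferase reagent at ambient temperature.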
FLuc modulator: qHTS profiling assay for firefly luciferase inhibitor/activator using purifed enzyme and Km concentrations of substrates (counterscreen for miR-21 project). purified FLuc, Km substrates, luminescence inhibition. Potency, µM (titrated, usually from 57.5 µM), actives largely listed as inhibitors. 6.9% of 360,000 active. AID 588342, 2011; further: nearly all actives have a fitted effect of over 55% in size
Target sequence (P08659 whole entry, looked up): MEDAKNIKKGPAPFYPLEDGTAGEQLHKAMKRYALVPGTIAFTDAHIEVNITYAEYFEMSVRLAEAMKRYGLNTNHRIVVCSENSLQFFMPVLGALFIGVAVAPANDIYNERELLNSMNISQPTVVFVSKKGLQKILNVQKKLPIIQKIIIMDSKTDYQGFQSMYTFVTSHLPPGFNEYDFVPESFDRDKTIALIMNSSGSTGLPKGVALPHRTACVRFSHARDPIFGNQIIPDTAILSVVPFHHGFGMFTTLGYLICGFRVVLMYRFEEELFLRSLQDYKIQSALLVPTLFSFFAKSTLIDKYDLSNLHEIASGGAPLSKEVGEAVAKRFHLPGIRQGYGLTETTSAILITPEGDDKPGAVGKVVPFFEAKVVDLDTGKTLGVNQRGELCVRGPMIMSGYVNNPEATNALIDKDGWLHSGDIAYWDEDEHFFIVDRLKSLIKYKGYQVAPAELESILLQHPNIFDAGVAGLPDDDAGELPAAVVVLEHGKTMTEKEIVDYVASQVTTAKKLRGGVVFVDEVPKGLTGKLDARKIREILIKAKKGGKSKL
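Biochemical qHTS of compounds, final roughly 60 µM downward over six points, against 10 nM purified firefly luciferase using Km concentrations of substrates (10 uM D-luciferin, 10 uM ATP) in Tris acetate pH 7.5 buffer; luminescence output.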
ELG1 repair inh: qHTS screen for small molecules that inhibit ELG1-dependent DNA repair in human embryonic kidney (HEK293T) cells expressing luciferase-tagged ELG1; HEK293T ELG1-luciferase reporter, luminescence, 16 h; DNA damage induced by 5-fluorouridine; Potency, µM (titrated, usually from 46.1 µM), hits mostly inhibitors; 2.3% of 330,000 active; AID 504467, 2011; further: nearly all actives have a fitted effect of over 55% in size
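Cells (2,000 per well) received 5-fluorouridine plus test compound or DMSO and were incubated 16 hr at 37 °C, 5% CO2. Luciferase activity was read by luminescence 30 min after ONE-Glo addition; signal suppression marked inhibition of damage-induced ELG1 function.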
ELG1 genotoxic: qHTS screen for small molecules that induce genotoxicity in human embryonic kidney (HEK293T) cells expressing luciferase-tagged ELG1 | 1.3% of 330,000 active | HEK293T ELG1-luciferase reporter, luminescence, 16 h | Potency, µM (titrated, usually from 46 µM), usual class: activators | AID 504466, 2011; further: nearly all actives have a fitted effect of over 60% in size
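Quantitative HTS format in 1536-well plates. HEK293T ELG1-luciferase reporter cells receive test compound and are incubated 16 hr at 37 °C, 5% CO2; ONE-Glo added, 30 min room temperature, then luminescence read.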
NPC1 prom act: qHTS Assay for NPC1 Promoter Activators. Huh7 NPC1 promoter luciferase reporter, 24 h. Potency, µM (doses to about 9.22 µM), actives largely listed as activators. 2.4% of 320,000 active. AID 485313, 2010; further: nearly all actives have a fitted effect of over 60% in size
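NPC1 promoter–luciferase Huh7 cells; 24 h compound; luminescence.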
Each line names hits and unclear results; the compound was inactive in the other large screens. The call rests on the fitted dose curve; in most records, active means well fitted curve in the direction sought with a large enough effect; inconclusive means small, poorly fitted or top-dose-only effect, or another doubt; inactive means no such curve, though single readings can be large; an effect the other way counts as inactive or inconclusive.

O=C(c1ccco1)n1c(=S)nc2ccccn21	SMN2 splice enh inconclusive, Rab9 promoter act 1.4µM, FLuc modulator 3.8µM, ELG1 repair inh inconclusive, ELG1 genotoxic 5µM, NPC1 prom act 2.8µM
O=C(Nc1nc(-c2cc3ccccc3oc2=O)cs1)c1ccc(Br)o1	none
COC(=O)c1cccnc1-n1c(=O)c2cccnc2n(CC(=O)Nc2cccc(C)c2)c1=O	none (no result: Rab9 promoter act, ELG1 repair inh, ELG1 genotoxic, NPC1 prom act)
Cc1nc2c(c(=O)n1CCC1=CCCCC1)c1nc3ccccc3nc1n2/N=C/c1ccco1	ELG1 repair inh 5.17µM
Cc1nnc(SCC(=O)c2ccc(Cl)cc2)n(N)c1=O	SMN2 splice enh 5.01µM, Rab9 promoter act 1µM, ELG1 repair inh inconclusive, NPC1 prom act 0.794µM
Cc1cc(C(=O)Nc2ccc3ccccc3c2)c(C)o1	Rab9 promoter act 3.55µM, FLuc modulator 1.35µM, ELG1 repair inh inconclusive, ELG1 genotoxic 0.651µM, NPC1 prom act 1.41µM (no result: SMN2 splice enh)
Nc1ccc(-c2nc3ccc(-c4nc5ccccc5o4)cc3[nH]2)cc1	FLuc modulator inconclusive
COc1ccc(NC(=O)Nc2nnc(-c3cccs3)s2)cc1	Rab9 promoter act 3.98µM, FLuc modulator inconclusive, ELG1 repair inh inconclusive, NPC1 prom act 4.47µM (no result: SMN2 splice enh)
CN(C)CCNCCN	none (no result: Rab9 promoter act, FLuc modulator, ELG1 repair inh, ELG1 genotoxic, NPC1 prom act)
COc1ccccc1NC(=O)CSc1nc2nc(C)cc(C)c2c(=O)[nH]1	SMN2 splice enh 3.5µM
CCOC(=O)Cc1csc(NC(=O)/C=C/c2ccco2)n1	FLuc modulator 11µM (no result: SMN2 splice enh)
CNC(=O)COC(=O)/C=C/c1cn(-c2ccccc2)nc1-c1ccc2c(c1)OCCO2	ELG1 repair inh inconclusive
Cn1c(CN2CCCCC2)nc2cc(NC(=O)c3ccc(F)cc3)ccc21	FLuc modulator inconclusive, ELG1 repair inh inconclusive
CC(=O)Nc1ccc2c(CSc3nnc(-c4cccnc4)n3-c3ccc(C)cc3C)cc(=O)oc2c1	ELG1 repair inh 9.2µM
O=C(N/N=C/c1cn(-c2cccs2)nc1-c1ccccc1)c1ccccc1Cl	SMN2 splice enh 20µM, FLuc modulator 12µM, ELG1 repair inh inconclusive
COc1ccc([C@@H](Nc2ccccn2)c2cc(C(C)(C)C)cc(C(C)(C)C)c2O)cc1	none (no result: Rab9 promoter act, FLuc modulator, ELG1 repair inh, ELG1 genotoxic, NPC1 prom act)
O=C(Nc1cccc(S(=O)(=O)N2CCCC2)c1)c1ccc(Cl)nc1	ELG1 repair inh 9.2µM (no result: SMN2 splice enh, Rab9 promoter act, FLuc modulator, NPC1 prom act)
COc1ccc(OCCn2cc(/C=N/NC(=O)c3ccncc3)c3ccccc32)cc1	FLuc modulator inconclusive, ELG1 repair inh inconclusive
CCC(Cn1nnc2ccccc2c1=O)NC(=O)Nc1cccc(C)c1C (stereo not given)	none (no result: Rab9 promoter act, ELG1 repair inh, ELG1 genotoxic, NPC1 prom act)
Nc1cc(Cl)ccc1Oc1ccccc1	none
CCC(=O)NCCc1nc2cc(NC(=O)c3ccc(F)cc3)ccc2n1C	Rab9 promoter act 2.82µM, FLuc modulator 16.9µM, ELG1 repair inh inconclusive, ELG1 genotoxic 7.3µM, NPC1 prom act 1.26µM (no result: SMN2 splice enh)
COc1ccc(C(=O)NC2(C(F)(F)F)C(=O)NC(C)=C2C#N)cc1 (stereo not given)	none (no result: Rab9 promoter act, ELG1 repair inh, ELG1 genotoxic, NPC1 prom act)
Cc1c(C(=O)N2CCCCC2C)sc2ncnc(N3CCc4ccccc4C3)c12 (stereo not given)	FLuc modulator inconclusive, ELG1 repair inh 21µM
COc1ccc(-c2csc(NC(=O)c3ccoc3C)n2)cc1	Rab9 promoter act inconclusive, FLuc modulator 12µM, ELG1 repair inh inconclusive, ELG1 genotoxic inconclusive, NPC1 prom act inconclusive
O=C(N/N=C/c1ccc(O)c(O)c1)N/N=C/c1ccc(O)c(O)c1	FLuc modulator 5.4µM, ELG1 repair inh inconclusive (no result: SMN2 splice enh)
CC(C)(C)C(=O)Nc1ccc(C(=O)Nc2cccc(Oc3ccc(C(=O)O)c(C(=O)O)c3)c2)cc1	FLuc modulator 1.5µM (no result: SMN2 splice enh)
O=C(Nc1ccc([N+](=O)[O-])cc1)N1CCc2ccccc2C1	Rab9 promoter act inconclusive, FLuc modulator inconclusive, ELG1 repair inh inconclusive, ELG1 genotoxic inconclusive (no result: SMN2 splice enh)
CC1=C(c2ccccc2)[N+](=O)C2(CCCC2)N1[O-]	none

Compound activity deposited in PubChem by National Center for Advancing Translational Sciences (NCATS).
